The values below come from PubChem BioAssay.

Test [1] is described as follows: rapamycin-like changes in RPL19A-GFP expression – cell-based, S. cerevisiae, multiplex flow cytometry, primary screen (AID 1862; in the data active = percent of DMSO control GFP below about 86%;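 also: lower values mimic rapamycin by blocking the RPL19A rise seen in DMSO cells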). As to conditions: S. cerevisiae RPL19A-GFP strain, flow cytometry fluorescence, 3 h; at 10 µM; stronger effect = lower value.
A short description of test [2]: TOR pathway GLN3 branch reporter MEP2-GFP changes – S. cerevisiae, multiplex flow cytometry, primary screen (AID 1867;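 active = GFP response, as percent of the DMSO control, above the screen-wide mean plus 3 SD, about 139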;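 also: median GFP channel fluorescence of barcode-gated MEP2-GFP cells measured by flow cytometry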). Conditions: S. cerevisiae MEP2-GFP strain, 3 h, at 10 µM, stronger effect = higher value, 100% means same as DMSO wells.
A short description of test [3]: TOR pathway RTG branch CIT2 reporter changes – S. cerevisiae, GFP fusion, multiplex flow cytometry, primary screen (AID 1870;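 active = percent response above a set limit, the screen-wide mean plus 3 SD, cut at about 130% in these data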;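 also: barcoded CIT2-GFP strain pooled with four other GFP strains with rapamycin as positive control; median GFP fluorescence per well over plate mean of DMSO wells so 100% = DMSO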). Conditions: S. cerevisiae CIT2-GFP expression, 3 h, at 10 µM, stronger effect = higher value.
The nature of test [4]: TOR pathway LAP4-GFP level changes – S. cerevisiae, multiplex flow cytometry, primary screen (AID 1873;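 active = GFP signal, as percent of the solvent control, above the screen mean plus 3 SD, about 149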). As to conditions: S. cerevisiae LAP4-GFP expression, 3 h, at 10 µM, stronger effect = higher value.
Test [5] is described as follows: yeast AGP1-GFP level changes, GLN3 branch – cell-based, multiplex flow cytometry, S. cerevisiae, primary screen (AID 1887;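 active = GFP signal above the screen-wide mean plus 3 SD, that is over about 124.5% of the solvent control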;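 also: AGP1-GFP fusion strain of S. cerevisiae within a five-strain barcoded multiplex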). Conditions: 3 h, at 10 µM, stronger effect = higher value.
Test [6] can be described thus: reduced mouse 2C T cell binding to pMHC/ICAM-1 vesicles – MLPCN validation set, flow cytometry, LFA-1/ICAM-1 modulator project, pilot screen (AID 2523).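 As to vesicle binding response: mean PE anti-B7-1 fluorescence of CD8+ cells relative to row control; 100% = QL9-loaded vesicles with DMSO vehicle in the same plate row.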 Conditions: 2C mouse CD8+ T cells, at 7 µM, stronger effect = lower value; double positive events: measured here: CD8+/vesicle+ event percentage.
The target in test [7] is Integrin beta-1 (Homo sapiens) + Integrin alpha-4 (Homo sapiens) (UniProt P13612+P05556). As to the kind of experiment: alpha4beta1 integrin LIBS antibody binding reduction – U937 cells, HUTS-21 mAb, flow cytometry, validation set, VLA-4 allosteric modulator project, pilot screen (AID 2674;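 active = inhibition above 50%, about 3 SD of the validation set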;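 also: antibody binding induced by the VLA-4 ligand LDV present at three times its Kd; 0% = LDV ligand with antibody and no compound and 100% = antibody without LDV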). Conditions: HUTS-21 LIBS mAb binding, at 6.7 µM, stronger effect = higher value, binding induced by LDV ligand.

A short description of test [8]: calorie-restriction mimetic ROS inhibitors, yeast – validation compound set, pilot screen (AID 2706;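 active = superoxide response below 65% of plate, a cut near 3 SD across the whole screen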;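 also: yeast exposed to compound for one week at 30 degrees C before staining; 100% = mean of all compound wells on the same plate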). Conditions: S. cerevisiae aging, superoxide DHE fluorescence; at 10 µM; stronger effect = lower value.
Test [9] addresses Beta-adrenergic receptor kinase 1 (Homo sapiens) (UniProt P25098). As to the kind of experiment: GRK2 binders displacing RNA aptamer, biochemical, validation, human GRK2, bead flow cytometry (AID 488806;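 active = aptamer binding inhibition above 30%, about 3 SD of noise from non-fluorescent compounds; inactive = inhibition at or below 30%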). As to conditions: bead-bound GRK2, FAM-aptamer displacement, at 10 µM, stronger effect = higher value.
The target of test [10] is Beta-2 adrenergic receptor (Homo sapiens) (UniProt P07550). Nature of the test: agonist-induced loss of surface beta2AR – cell-based, FAP fluorogen, flow cytometry, validation set, pilot screen (AID 504459;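 active = percent response above 42, roughly 3 SD of non-fluorescent test compounds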;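 also: agonist-driven loss of surface beta2AR via internalization measured by FAP dye flow cytometry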). As to conditions: Am2.2-beta2AR cells, at 10 µM, stronger effect = higher value.
In test [11] the target is AP-2 complex subunit beta (Homo sapiens) (UniProt P63010). Nature of the test: beta-arrestin/AP2 interaction blockers – biochemical, validation set, GST-AP2 beads, flow cytometry, pilot screen (AID 504541;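 active = inhibition above 54%, about 3 SD of non-fluorescent compounds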;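 also: AP2 carries R879A mutation and is captured from E. coli lysate; bead-bound FITC arrestin peptide fluorescence measuring arrestin peptide binding to AP2; 0% = DMSO wells and 100% = excess unlabeled arrestin peptide control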). Conditions: FITC arrestin peptide, at 10 µM, stronger effect = higher value, AP2 beta2 appendage fragment, R879A mutant.
The nature of test [12]: cytosolic pH regulators acting via V-ATPase – S. cerevisiae, pHLuorin, HTS validation (AID 504600; in the data active = response above about 15%;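 also: plate controls were DMSO for no effect and reference compound for full effect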). As to conditions: V-ATPase proton transport, at 10 µM, stronger effect = higher value.
Test [13] deals with anti-desmoglein-3 scFv antibody binding to human DSG3. Nature of the test: blockers of pathogenic pemphigus antibody–desmoglein-3 binding – biochemical, validation compound set, bead-based, flow cytometry, pilot screen (AID 588368;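 active = binding below the plate cutoff, the plate median minus 3 SD, with a reading above zero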;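 also: signal is the median channel fluorescence of bead-bound GFP antibody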). As to conditions: Protein G beads, DSG3-Fc, scFv-GFP binding, at 10 µM, stronger effect = lower value.
Test [14] can be described thus: Nile Red efflux blockade in pump-expressing yeast – validation compound set, multiplex, phenotypic, pilot screen (AID 588506;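 active = efflux inhibition above 0.42, the validation set average plus 4 SD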;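 also: Nile Red retained in cells so higher fluorescence means more efflux inhibition; 0 = negative control wells and 1 = enniatin B 25 µM full block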). As to conditions: S. cerevisiae pump-expressing triplex, Nile Red efflux flow cytometry; at 10 µM; stronger effect = higher value; the pumps come from Candida albicans.
Test [15] deals with ATP-binding cassette sub-family B member 6 (Homo sapiens) (UniProt Q9NP58). Nature of the test: blockers of ABCB6-driven porphyrin uptake – K562-ABCB6 cells, flow cytometry, validation set, pilot screen (AID 588550;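 active = inhibition above the screen-wide mean plus 3 SD, about 51%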;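 also: 0% = DMSO wells and 100% = benzethonium chloride 70 µM positive control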). Conditions: K562-ABCB6 porphyrin accumulation, 1 h, at 10 µM, stronger effect = higher value.
A short description of test [16]: AML differentiation inducers, ER-HoxA9 marrow cells – cell-based, GFP/MAC1 double positive, flow cytometry, validation set, primary screen (AID 588685;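 active = differentiation response of at least 50%, scaled between solvent and reference control, from cells with both markers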;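 also: compound exposure lasts four days before antibody staining and flow analysis; 0% = DMSO wells and 100% = 5 µM fulvestrant positive control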). Conditions: stronger effect = higher value, normalized: vehicle 0, fulvestrant 100.

Results filed as inconclusive are left out. The source made the active and inactive calls.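 The calls were made as follows, unless noted: active = response below a set limit, under 55% cells CD8-positive and vesicle-bound, and CD8 cells' 90th-percentile brightness under 279; inactive = the rest.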

Integrin beta-1 (Homo sapiens) + Integrin alpha-4 (Homo sapiens), sequence (P05556 whole entry, looked up): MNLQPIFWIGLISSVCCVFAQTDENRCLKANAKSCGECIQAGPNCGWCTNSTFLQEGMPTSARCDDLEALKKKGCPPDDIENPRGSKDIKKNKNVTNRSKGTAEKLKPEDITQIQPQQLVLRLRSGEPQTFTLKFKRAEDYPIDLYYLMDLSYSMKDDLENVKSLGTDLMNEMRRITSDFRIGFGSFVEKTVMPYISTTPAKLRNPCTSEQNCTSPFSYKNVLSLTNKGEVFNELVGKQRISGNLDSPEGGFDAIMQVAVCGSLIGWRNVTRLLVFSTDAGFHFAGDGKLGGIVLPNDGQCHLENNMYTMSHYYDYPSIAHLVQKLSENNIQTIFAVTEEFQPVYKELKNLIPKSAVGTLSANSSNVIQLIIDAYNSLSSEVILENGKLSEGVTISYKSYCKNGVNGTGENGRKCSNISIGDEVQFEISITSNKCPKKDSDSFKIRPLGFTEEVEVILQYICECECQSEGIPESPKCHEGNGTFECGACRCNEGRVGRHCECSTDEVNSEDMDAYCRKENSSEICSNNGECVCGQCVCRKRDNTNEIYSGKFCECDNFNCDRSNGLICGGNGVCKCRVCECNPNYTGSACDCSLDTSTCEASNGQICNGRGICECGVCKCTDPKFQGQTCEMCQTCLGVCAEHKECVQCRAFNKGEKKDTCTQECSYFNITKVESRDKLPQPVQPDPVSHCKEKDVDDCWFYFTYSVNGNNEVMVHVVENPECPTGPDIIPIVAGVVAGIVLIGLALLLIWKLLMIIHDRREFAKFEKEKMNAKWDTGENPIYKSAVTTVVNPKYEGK
Integrin beta-1 (Homo sapiens) + Integrin alpha-4 (Homo sapiens), sequence (P13612 whole entry, looked up): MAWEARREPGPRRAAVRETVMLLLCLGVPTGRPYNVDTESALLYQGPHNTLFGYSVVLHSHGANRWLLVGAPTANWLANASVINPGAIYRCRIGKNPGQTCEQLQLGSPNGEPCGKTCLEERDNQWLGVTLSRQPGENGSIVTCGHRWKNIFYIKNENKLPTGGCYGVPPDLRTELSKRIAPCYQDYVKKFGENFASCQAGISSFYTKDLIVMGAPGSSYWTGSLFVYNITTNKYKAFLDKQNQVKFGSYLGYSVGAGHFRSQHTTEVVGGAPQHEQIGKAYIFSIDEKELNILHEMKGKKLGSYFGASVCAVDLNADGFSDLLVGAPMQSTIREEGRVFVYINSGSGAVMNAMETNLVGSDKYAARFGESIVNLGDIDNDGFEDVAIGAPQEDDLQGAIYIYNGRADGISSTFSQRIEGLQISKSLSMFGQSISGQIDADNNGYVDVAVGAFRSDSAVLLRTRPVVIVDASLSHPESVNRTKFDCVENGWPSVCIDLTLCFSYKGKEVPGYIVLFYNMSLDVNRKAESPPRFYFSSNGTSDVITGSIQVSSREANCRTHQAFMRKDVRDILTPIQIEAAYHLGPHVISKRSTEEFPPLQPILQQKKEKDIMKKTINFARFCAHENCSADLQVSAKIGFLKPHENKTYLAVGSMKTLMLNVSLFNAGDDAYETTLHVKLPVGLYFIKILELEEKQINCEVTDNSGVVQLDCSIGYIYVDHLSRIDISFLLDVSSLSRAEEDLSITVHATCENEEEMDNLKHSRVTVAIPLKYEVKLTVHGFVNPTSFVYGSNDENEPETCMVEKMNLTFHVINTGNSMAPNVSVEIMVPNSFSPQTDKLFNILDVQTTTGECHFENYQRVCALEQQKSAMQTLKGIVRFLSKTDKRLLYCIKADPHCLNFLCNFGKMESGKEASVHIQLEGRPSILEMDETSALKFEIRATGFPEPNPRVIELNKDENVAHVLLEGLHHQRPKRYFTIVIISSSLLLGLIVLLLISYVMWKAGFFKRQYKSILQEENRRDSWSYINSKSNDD
Beta-adrenergic receptor kinase 1 (Homo sapiens), sequence (P25098 whole entry, looked up): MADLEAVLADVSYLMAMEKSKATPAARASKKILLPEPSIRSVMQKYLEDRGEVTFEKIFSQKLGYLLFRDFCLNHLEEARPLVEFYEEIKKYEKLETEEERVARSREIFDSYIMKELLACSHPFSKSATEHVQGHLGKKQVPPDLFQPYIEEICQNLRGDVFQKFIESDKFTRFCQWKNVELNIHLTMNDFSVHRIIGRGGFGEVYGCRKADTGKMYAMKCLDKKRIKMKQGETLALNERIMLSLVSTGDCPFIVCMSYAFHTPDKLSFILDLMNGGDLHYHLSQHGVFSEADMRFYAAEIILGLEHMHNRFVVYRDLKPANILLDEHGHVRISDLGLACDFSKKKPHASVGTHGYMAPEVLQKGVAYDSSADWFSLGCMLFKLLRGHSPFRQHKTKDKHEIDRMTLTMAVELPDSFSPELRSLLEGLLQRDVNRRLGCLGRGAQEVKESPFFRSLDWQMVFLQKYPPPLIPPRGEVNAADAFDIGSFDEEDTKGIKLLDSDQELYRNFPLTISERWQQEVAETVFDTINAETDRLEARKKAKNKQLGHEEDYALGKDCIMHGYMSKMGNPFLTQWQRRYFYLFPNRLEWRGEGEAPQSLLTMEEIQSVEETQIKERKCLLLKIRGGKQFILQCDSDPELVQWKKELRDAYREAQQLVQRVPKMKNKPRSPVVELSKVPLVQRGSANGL
AP-2 complex subunit beta (Homo sapiens), sequence (P63010 whole entry, looked up, the tested form may be a part, one chain of several): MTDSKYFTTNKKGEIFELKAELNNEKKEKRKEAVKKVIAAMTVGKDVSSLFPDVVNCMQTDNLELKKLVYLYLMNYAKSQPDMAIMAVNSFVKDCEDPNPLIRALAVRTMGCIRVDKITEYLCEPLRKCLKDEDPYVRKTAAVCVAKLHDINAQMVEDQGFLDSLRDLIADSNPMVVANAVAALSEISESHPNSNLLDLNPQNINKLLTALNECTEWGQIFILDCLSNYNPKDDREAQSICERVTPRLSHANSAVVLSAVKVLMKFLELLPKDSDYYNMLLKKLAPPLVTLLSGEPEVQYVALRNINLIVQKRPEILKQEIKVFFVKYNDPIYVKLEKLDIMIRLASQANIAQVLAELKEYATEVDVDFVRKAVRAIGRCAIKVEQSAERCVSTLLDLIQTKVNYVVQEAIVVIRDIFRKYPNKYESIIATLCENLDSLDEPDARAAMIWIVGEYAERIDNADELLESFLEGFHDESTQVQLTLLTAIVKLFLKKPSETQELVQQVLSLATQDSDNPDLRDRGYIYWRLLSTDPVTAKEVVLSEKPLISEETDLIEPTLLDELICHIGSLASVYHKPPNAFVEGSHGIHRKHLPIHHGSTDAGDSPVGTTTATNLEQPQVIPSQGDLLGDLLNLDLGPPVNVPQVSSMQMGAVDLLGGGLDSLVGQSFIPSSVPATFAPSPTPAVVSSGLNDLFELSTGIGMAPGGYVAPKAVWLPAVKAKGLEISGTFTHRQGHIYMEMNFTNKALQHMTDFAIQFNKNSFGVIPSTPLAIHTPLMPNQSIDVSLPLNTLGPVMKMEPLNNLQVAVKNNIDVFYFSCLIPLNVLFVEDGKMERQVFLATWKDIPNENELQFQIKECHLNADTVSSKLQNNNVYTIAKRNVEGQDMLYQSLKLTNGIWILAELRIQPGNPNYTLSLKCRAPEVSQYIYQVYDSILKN
Beta-2 adrenergic receptor (Homo sapiens), sequence (P07550 whole entry, looked up): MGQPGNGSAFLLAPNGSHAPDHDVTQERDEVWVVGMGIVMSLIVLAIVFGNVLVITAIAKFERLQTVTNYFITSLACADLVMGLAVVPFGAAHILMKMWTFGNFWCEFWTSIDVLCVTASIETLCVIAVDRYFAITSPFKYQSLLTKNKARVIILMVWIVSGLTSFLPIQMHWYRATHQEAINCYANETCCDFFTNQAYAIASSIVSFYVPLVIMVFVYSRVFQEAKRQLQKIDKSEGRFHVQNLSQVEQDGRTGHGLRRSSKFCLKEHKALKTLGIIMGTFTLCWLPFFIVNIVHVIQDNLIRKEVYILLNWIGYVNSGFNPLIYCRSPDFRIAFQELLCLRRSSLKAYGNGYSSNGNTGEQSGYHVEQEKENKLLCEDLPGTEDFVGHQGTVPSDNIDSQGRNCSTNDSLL
ATP-binding cassette sub-family B member 6 (Homo sapiens), sequence (Q9NP58 whole entry, looked up): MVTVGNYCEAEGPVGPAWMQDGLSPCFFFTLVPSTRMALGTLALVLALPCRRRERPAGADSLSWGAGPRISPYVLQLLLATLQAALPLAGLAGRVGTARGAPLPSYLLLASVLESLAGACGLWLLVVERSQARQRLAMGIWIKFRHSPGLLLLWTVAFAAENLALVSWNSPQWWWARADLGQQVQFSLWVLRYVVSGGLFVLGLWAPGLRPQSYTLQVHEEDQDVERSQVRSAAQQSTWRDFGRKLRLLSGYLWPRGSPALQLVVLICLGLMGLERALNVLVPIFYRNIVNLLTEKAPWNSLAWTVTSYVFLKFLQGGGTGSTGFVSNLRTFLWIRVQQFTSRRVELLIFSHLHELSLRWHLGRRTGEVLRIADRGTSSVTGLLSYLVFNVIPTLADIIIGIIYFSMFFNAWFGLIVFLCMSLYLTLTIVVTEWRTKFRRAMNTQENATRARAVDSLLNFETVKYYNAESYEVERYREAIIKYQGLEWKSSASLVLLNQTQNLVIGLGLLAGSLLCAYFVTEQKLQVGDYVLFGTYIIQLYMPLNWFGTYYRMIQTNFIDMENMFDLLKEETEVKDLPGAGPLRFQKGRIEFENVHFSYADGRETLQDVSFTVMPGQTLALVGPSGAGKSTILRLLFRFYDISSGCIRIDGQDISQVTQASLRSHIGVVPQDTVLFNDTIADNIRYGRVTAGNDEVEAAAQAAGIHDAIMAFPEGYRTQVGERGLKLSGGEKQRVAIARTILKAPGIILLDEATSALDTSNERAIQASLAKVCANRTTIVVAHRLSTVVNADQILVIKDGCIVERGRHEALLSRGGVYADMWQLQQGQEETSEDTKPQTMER

As for `CCOC(=O)c1ccc(NC(=S)NCCc2ccccc2F)cc1`, the percent of DMSO control GFP in test [1] was 100% (inactive). Moreover, the GFP response vs DMSO is 107% (inactive) in [2] and 111% (inactive) in test [4]. Moreover, the percent response of DMSO control in test [3] is 101% (inactive). Also, the GFP response, % of DMSO in [5] is 93.7% (inactive). Besides, in test [6], the double positive events was 68.7%. The vesicle binding response in test [6] was 1410% (inactive). Further, the inhibition in [7] is -21.2% (inactive); in test [11], 18.6% (inactive); in test [15], -3% (inactive). In addition, in [8], the superoxide response (% of plate) was 98.7% (inactive). The aptamer binding inhibition in test [9] is 3% (inactive). The figures for the response in test [10] and in [12] were 2.84% (inactive) and 1.24% (inactive), respectively. Also, the binding (% of control) in test [13] is 104% (inactive). For the same compound, the efflux inhibition (fraction of control) in [14] was 0.58 (active). For the same compound, in [16], the differentiation response is 9.04% (inactive).

Regarding `COc1ccc(CNCCC(c2ccc(F)cc2)c2ccc(OC(C)C)cc2)cc1OC` (stereo not given), in test [1], the percent of DMSO control GFP is 97.9% (inactive). Besides, the GFP response vs DMSO was 105% (inactive) in test [2] and 119% (inactive) in test [4]. In addition, the percent response of DMSO control in [3] was 105% (inactive). Besides, in test [5], the GFP response, % of DMSO is 110% (inactive). The same compound displayed a double positive events in test [6] of 66.1%. Also, in test [6], the vesicle binding response is 227% (inactive). In addition, the values for the inhibition in [7], in [11] and in test [15] were 64.5% (active), 38.1% (inactive) and -1% (inactive), respectively. Further, in [8], the superoxide response (% of plate) was 91.3% (inactive). Also, in test [9], the aptamer binding inhibition was -14% (inactive). Further, the results for the response in test [10] and in test [12] were 24.3% (inactive) and 0.54% (inactive), respectively. Besides, the binding (% of control) in test [13] was 113% (inactive). Moreover, the efflux inhibition (fraction of control) in test [14] is -0.04 (inactive). For the same compound, the differentiation response in test [16] is 2.89% (inactive).

As to `COc1ccc(CNC(=O)N[C@H](C(=O)O)C(C)C)cc1OC`, the percent of DMSO control GFP in test [1] is 92.6% (inactive). Also, the GFP response vs DMSO in [2] is 119% (inactive); in test [4] it was 81.4% (inactive). For the same compound, in [3], the percent response of DMSO control was 111% (inactive). Further, in [5], the GFP response, % of DMSO is 89.8% (inactive). The double positive events in [6] stood at 53.2%. In addition, in test [6], the vesicle binding response is 186% (inactive). The results for the inhibition in test [7], in test [11] and in test [15] were -9.06% (inactive), -15.3% (inactive) and 3% (inactive), respectively. The superoxide response (% of plate) in [8] is 112% (inactive). For the same compound, in test [9], the aptamer binding inhibition is -5% (inactive). The response is -4.83% (inactive) in test [10] and 1.94% (inactive) in test [12]. Moreover, the binding (% of control) in [13] was 98.1% (inactive). Besides, the efflux inhibition (fraction of control) in test [14] was 0.3 (inactive). Further, the differentiation response in test [16] is 7.37% (inactive).

In the case of `CC(=O)OCC(=O)[C@@]1(O)[C@H](C)C[C@H]2[C@@H]3CCC4=CC(=O)C=C[C@]4(C)[C@@]3(F)[C@@H](O)C[C@@]21C`, the percent of DMSO control GFP in test [1] was 97.2% (inactive). Besides, the GFP response vs DMSO in test [2] is 119% (inactive); in [4], 80.9% (inactive). Besides, the percent response of DMSO control in test [3] is 107% (inactive). The GFP response, % of DMSO in [5] is 91.7% (inactive). Also, the double positive events in test [6] was 59.3%. Further, the vesicle binding response in [6] is 192% (inactive). The inhibition in test [7] was 12.3% (inactive); in [11] it was -11.7% (inactive); in [15], 9% (inactive). Also, the superoxide response (% of plate) in test [8] was 108% (inactive). Further, in test [9], the aptamer binding inhibition is -2% (inactive). Also, the figures for the response in test [10] and in test [12] were -2.19% (inactive) and 2.51% (inactive), respectively. Moreover, the binding (% of control) in [13] was 99.4% (inactive). For the same compound, in test [14], the efflux inhibition (fraction of control) is -0.35 (inactive). Also, in test [16], the differentiation response was -3.28% (inactive).

Consider `COc1cc(CNc2nnnn2C)ccc1OCc1ccc(F)cc1Cl`, for which the percent of DMSO control GFP in [1] is 102% (inactive). Besides, the GFP response vs DMSO is 101% (inactive) in test [2] and 92.3% (inactive) in [4]. Moreover, in test [3], the percent response of DMSO control was 98.2% (inactive). Also, the GFP response, % of DMSO in [5] is 97.2% (inactive). For the same compound, in test [6], the double positive events was found to be 66.7%. The vesicle binding response in test [6] was 150% (inactive). The values for the inhibition in [7], in [11] and in test [15] were 3.98% (inactive), 16.9% (inactive) and 7% (inactive), respectively. The superoxide response (% of plate) in test [8] was 51.5% (active). Also, the aptamer binding inhibition in [9] was -1% (inactive). Also, the figures for the response in test [10] and in test [12] were 15.7% (inactive) and 0.17% (inactive), respectively. The binding (% of control) in [13] is 104% (inactive). Moreover, the efflux inhibition (fraction of control) in test [14] was 0.68 (active). Also, in test [16], the differentiation response was -5.68% (inactive).
